Source: PubChem (several laboratories)
In the library only some 4.3% were active in any assay of this set; here they are far more common.
esBAF inh – inhibitors of esBAF chromatin remodeling in mouse ES cells; Bmi1-luciferase knock-in reporter, 24 h; 100% = twice the neutral-well signal; reporter increase, % at 12.5 µM; 350,000 tested, 2% active; AID 602393; in the data active means activation above about 40%; inconclusive means no clear call, values can overlap the other calls;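 further: 0% = median of the plate's neutral control wells and 100% = double that signal; a rise in the Bmi1 reporter signal indicates esBAF inhibition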
Wnt act – activators of Wnt/beta-catenin signaling | activation, % at 9.35 µM | Wnt/beta-catenin reporter cell assay, activator, plate reader | 300,000 tested, 1.2% active; in the data active means activation above about 30%, passing the limit was not always enough; inconclusive means no clear call, values can overlap the other calls;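 further: 0% = neutral control wells and 100% = positive control wells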
AF4-AF9 inh – blocks AF4 peptide binding to human AF9; AID 651704; P42568; AlphaScreen, biotin-AF4 peptide binding to FLAG-AF9; 350,000 tested, 0.47% active; inhibition, % at 10 µM;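 active means every replicate reaching a set inhibition limit, whatever the replicate mean, cut at about 25% in these data; inconclusive means mean inhibition reaches that limit but some replicates miss it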;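 further: 0% = plate neutral control median and 100% = total signal loss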
Target sequence (P42568 whole entry, looked up): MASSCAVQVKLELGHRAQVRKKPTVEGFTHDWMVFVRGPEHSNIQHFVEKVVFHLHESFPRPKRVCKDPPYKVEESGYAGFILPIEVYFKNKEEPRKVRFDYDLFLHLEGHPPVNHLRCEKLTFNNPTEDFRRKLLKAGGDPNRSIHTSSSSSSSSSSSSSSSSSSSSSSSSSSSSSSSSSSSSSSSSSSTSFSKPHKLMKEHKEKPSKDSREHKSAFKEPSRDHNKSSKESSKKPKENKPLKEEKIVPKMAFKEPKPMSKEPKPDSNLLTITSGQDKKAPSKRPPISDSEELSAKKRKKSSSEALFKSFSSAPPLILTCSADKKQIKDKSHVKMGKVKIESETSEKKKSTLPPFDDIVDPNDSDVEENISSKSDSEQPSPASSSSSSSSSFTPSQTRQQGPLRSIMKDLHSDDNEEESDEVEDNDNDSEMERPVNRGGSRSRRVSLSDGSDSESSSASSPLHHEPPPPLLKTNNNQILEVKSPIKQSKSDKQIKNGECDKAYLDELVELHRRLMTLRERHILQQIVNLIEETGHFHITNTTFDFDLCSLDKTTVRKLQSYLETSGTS
SMARCA2 act – increases SMARCA2 function in MMTV reporter cells. 370,000 tested, 1% active. MG213 cells, MMTV-luciferase reporter, dexamethasone, overnight. activation, % at 9.1 µM. AID 652017; in the data active means activation above about 7.8%;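 further: 0% = vehicle wells and 100% = reference activator wells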
FGF22 binding – shifts melting point of recombinant human FGF22; recombinant FGF22 thermal shift, SYPRO orange fluorescence; percent of sucrose octasulfate shift, DMSO zero; 340,000 tested, 1.5% active; activity (Tm shift, normalised), % at 9.99 µM; Q9HCT0;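 active means mean Tm shift, scaled 0 neutral to 100 positive control, at about 1.3% or above, every replicate too, limit read from the data; inconclusive means no clear call, values can overlap the other calls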
MITF TRPM1 HTS – MITF TRPM1 promoter activation in melanoma cells. SK-MEL-5 TRPM1-promoter luciferase, 24 h; % of positive control, neutral wells = 0. 300,000 tested, 0.75% active. activation, % at 12.5 µM. AID 588334;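 active means mean activation of at least 80% with every replicate also reaching 80%; inconclusive means mean reaches 80% but some replicate falls short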;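 further: 0% = neutral control wells and 100% = parthenolide positive control wells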
Active calls of the source: *; u = inconclusive; x = not tested or not shown.

SMILES	esBAF inh	Wnt act	AF4-AF9 inh	SMARCA2 act	FGF22 binding	MITF TRPM1 HTS
COC(=O)C1CC(O)CN1C(=O)Nc1ccccc1 (stereo unspecified)	x	-5.4	-5.6	1.9	43.3*	4.2
CO[C@@H]1CN(C)C(=O)c2cc(NC(=O)C3CCC3)ccc2OC[C@@H](C)N(CC2CCCCC2)C[C@H]1C	3.2	x	3.6	x	0.0	x
C[C@H](CO)N1C[C@H](C)[C@@H](CN(C)C(=O)Nc2ccc3c(c2)OCO3)Oc2c(NC(=O)c3ccc(-c4nccs4)cc3)cccc2C1=O	-3.0	x	0.6	x	0.1	x
Cc1ccc(/C=N\Nc2nc3ccc(Cl)cc3[nH]2)o1	x	67.8*	x	4.1	x	38.9
O=C(NCc1ccccc1)c1cc(C2CCCN(C(=O)CCc3ccccc3)C2)on1 (stereo unspecified)	12.1	-0.2	-1.3	-4.2	-0.2	x
CO[C@H]1CN(C)C(=O)c2cc(NC(=O)c3ccccc3)ccc2OC[C@H](C)N(CC2CC2)C[C@H]1C	-4.6	x	x	x	x	x
O=C(NCCOc1ccccc1F)C1CC(=O)N(Cc2ccccc2)C1 (stereo unspecified)	-12.2	34.4*	0.1	-5.1	-0.2	1.4
C[C@H]1C(c2ccccc2F)O[C@]2(C[C@H](O)c3c(ccc4ccccc34)O2)C[C@@H]1O (stereo partly specified)	x	x	x	-2.9	x	x
CC(=O)Nc1ccc2c(COC(=O)CC3Sc4ccccc4NC3=O)cc(=O)oc2c1 (stereo unspecified)	x	4.7	-3.8	-0.4	43.1*	11.7
CCCNC(=O)N1CC(=O)N2[C@H](CO)[C@H](c3ccc(-c4cccc(C)c4)cc3)[C@@H]2C1	x	x	-11.8	x	0.7	x
COc1ccc(NC(=O)N(C)C[C@H]2Oc3ccc(NC(=O)Nc4ccc5c(c4)OCO5)cc3C(=O)N([C@@H](C)CO)C[C@H]2C)cc1	-3.5	x	3.8	x	-0.2	x
O=C(NCCc1ccccc1)[C@@H]1[C@@H](CO)[C@@H]2Cn3c(cccc3=O)[C@@H]2N1Cc1ccncc1	-4.4	x	1.2	x	-0.1	x
CS(=O)(=O)c1ccc2nc(NC(=O)c3ccccc3)sc2c1	15.9	0.3	1.1	0.3	0.2	x
Cc1cc(C)c2oc(-c3cccc(N)c3)nc2c1	55.0*	14.4	0.1	3.0	-0.4	x
CCCNC(=O)N[C@H]1CC[C@H](CCn2cc(C3CCCC3)nn2)O[C@H]1CO	0.3	x	-2.3	x	-0.1	x
CCC1CCCN1Cn1cnc2c([nH]c3ccc(Cl)cc32)c1=O (stereo unspecified)	x	x	x	9.7*	x	13.3
C=CCN1[C@H](Cc2ccccc2)COc2cc(F)ccc2S1(=O)=O	x	x	x	-1.2	x	x
Cc1ccc(NC(=O)c2cc(-c3ccco3)on2)cc1C	47.4*	x	x	5.9	x	53.4
Clc1ccc2nc(-c3cccc(Br)c3)c(Cc3ccccc3)n2c1	u	33.9*	-2.4	-1.4	0.1	x
COc1cc(/C=N/N2CCOCC2)ccc1OC(=O)c1ccco1	x	-0.8	7.2	-3.5	42.9*	-2.7
Clc1ccc(Cl)c2sc(N3CCOCC3)nc12	11.0	x	x	-1.6	x	3.1
COc1ccc(Nc2nc(Cl)nc(Nc3ccc(OC)cc3OC)n2)c(OC)c1	x	-1.2	1.8	-1.4	0.1	-0.3
CCn1c(NC(=S)Nc2ccccc2)nc2ccccc21	1.0	33.0*	x	3.3	x	x
Cc1cc2ncn(C(=O)N3CCCCCC3)c2cc1C	49.3*	5.2	x	1.2	x	30.9
COc1ccc(CN=Cc2c(C(F)(F)F)[nH][nH]c2=O)cc1	-6.5	x	x	1.3	x	x
SMILES	esBAF inh	Wnt act	AF4-AF9 inh	SMARCA2 act	FGF22 binding	MITF TRPM1 HTS
NCCCC[C@@H]1NC(=O)c2cc([N+](=O)[O-])cc(F)c2NCCCC[C@@H](C(N)=O)NC(=O)[C@H](CCC(N)=O)NC1=O	1.7	0.5	27.1*	-1.3	-0.1	-0.3
C(=C\c1nccc2c1[nH]c1ccccc12)/c1ccccc1	26.5	12.3	-5.3	6.4	-0.2	5.4
COc1ccc(Nc2nc(C)c3ccccc3n2)cc1	75.4*	x	x	1.2	x	60.2
CCOC(=O)C1=C(O)/C(=C/c2ccc(OCC(=O)O)c(OCC)c2)SC1=Nc1ccccc1	x	5.7	2.8	1.6	43.0*	8.6
CCC(=O)N1CCc2cc(Br)cc(S(=O)(=O)N(C)c3ccc(OC)cc3OC)c21	2.0	-8.8	-13.3	-2.8	43.1*	1.8
O=C(c1ccco1)N1CCN(c2ccc(Cl)cc2)CC1	48.2*	22.3	x	4.7	x	92.8*
C[C@@H]1CCCCO[C@@H](CN(C)C(=O)C2CCCCC2)[C@@H](C)CN([C@H](C)CO)C(=O)c2cc(NS(=O)(=O)c3ccc(F)cc3)ccc2O1	-4.0	x	-4.3	x	0.8	x
COc1ccccc1CN1[C@@H]2c3ccc(C4=CCCC4)c(=O)n3C[C@H]1[C@H](CO)[C@H]2C(=O)N(C)C	-2.3	x	1.4	x	0.0	x
